Where “and” joins values, the source holds several entries; their conditions need not be identical. Equal values may be shown once. Read-outs that look alike come from different tables or passages of the source.
Legend:
BLK = details: concentration: 1 μM, replicates: in singlicate, n = 1
BMPR1A = details: concentration: 1 μM, replicates: in singlicate, n = 1
BMPR1B = details: concentration: 1 μM, replicates: in singlicate, n = 1
BMPR2 = details: concentration: 1 μM, replicates: in singlicate, n = 1
BMX = details: concentration: 1 μM, replicates: in singlicate, n = 1
BRAF = details: concentration: 1 μM, replicates: in singlicate; n = 1
BRK = test system: T1, BRK; details: concentration: 1 μM, replicates: in singlicate, n = 1
T1 construct: gene PTK6

BRSK1 = details: concentration: 1 μM, replicates: in singlicate, n = 1
BRSK2 = details: concentration: 1 μM, replicates: in singlicate, n = 1
BTK = details: concentration: 1 μM, replicates: in singlicate; n = 1
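Further: KINOMEscan kinase panel screen.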

| SMILES | %Inh (BLK) [%] | %Inh (BMPR1A) [%] | %Inh (BMPR1B) [%] | %Inh (BMPR2) [%] | %Inh (BMX) [%] | %Inh (BRAF) [%] | %Inh (BRK) [%] | %Inh (BRSK1) [%] | %Inh (BRSK2) [%] | %Inh (BTK) [%] | %Inh (BLK; 1 µM) | %Inh (BMPR1A; 1 µM) | %Inh (BMPR1B; 1 µM) | %Inh (BMPR2; 1 µM) | %Inh (BMX; 1 µM) | %Inh (BRK; 1 µM) | %Inh (BRSK1; 1 µM) | %Inh (BRSK2; 1 µM) |
| --- | --- | --- | --- | --- | --- | --- | --- | --- | --- | --- | --- | --- | --- | --- | --- | --- | --- | --- |
| O=C1NC(=O)C(N2CCc3ccccc32)=C1c1cccc(Cl)c1 [SB-408010] | 0 | 23 | 0 | 4 | 26 | 3 | 0 | 0 | 0 | 23 | – | – | – | – | – | – | – | – |
| CC(C)(C)n1cnc2c(N)ncnc21 [SKF-97359] | 0 | 0 | 0 | 36 | 0 | 0 | 0 | 0 | 3 | 19 | – | – | – | – | – | – | – | – |
| COc1ccc(COc2cc(-n3cnc4ccccc43)sc2C(N)=O)cc1 [GSK1024304] | 37 | 0 | 0 | 0 | 0 | 0 | 3 | 0 | 5 | 0 | – | – | – | – | – | – | – | – |
| COc1cc2ncn(-c3cc(OCc4sccc4Cl)c(C(N)=O)s3)c2cc1OC [GSK448459] | 32 | 0 | 0 | 14 | 0 | 0 | 11 | 37 | 45 | 0 | – | – | – | – | – | – | – | – |
| Nc1nccc(-c2c(-c3ccc(F)cc3)ncn2C2CCN(CC(F)(F)F)CC2)n1 [SB-236560] | 0 | 0 | 0 | 45 | 0 | 0 | 0 | 40 | 0 | 37 | – | – | – | – | – | – | – | – |
| Cn1cc(-c2ccc3c(c2)CCN3C(=O)Cc2ccccc2Cl)c2c(N)ncnc21 [GSK2608885] | 99.2 | 10 | 0 | 0 | 93.2 | 90.5 | 95.3 | 0 | 6 | 95.6 | – | – | – | – | – | – | – | – |
| COc1ccc(Nc2ncc(C#N)c(Nc3ccccc3C(N)=O)n2)cc1N1CCN(C)CC1.Cl [GSK1558669] | 99.8 | 0 | 80 | 92 | 75 | 98.6 | 99.7 | 90.9 | 88 | 97.2 | – | – | – | – | – | – | – | – |
| O=C(NCCNc1ccnc(Nc2ccc(F)cc2)n1)c1cc2ccccc2s1 [GSK1379874] | 23 | 0 | 0 | 15 | 1 | 0 | 29 | 0 | 0 | 0 | – | – | – | – | – | – | – | – |
| COc1ccc(Nc2nccc(N3CCC(NC(=O)Nc4cc(C)ccc4C)C3)n2)cc1 (stereo not drawn) [GSK1379741] | 0 | 0 | 0 | 0 | 0 | 0 | 5 | 0 | 0 | 0 | – | – | – | – | – | – | – | – |
| COC(=O)Nc1nc2cc(Oc3ccc(NC(=O)Nc4cc(F)ccc4F)cc3)ccc2[nH]1.Cl [GW701424] | 25 | 0 | 0 | 24 | 9 | 53 | 0 | 0 | 0 | 6 | – | – | – | – | – | – | – | – |
| CN1c2ccc(NCc3ccc(F)cc3)cc2-c2c(cnn2C)S1(=O)=O | 0 | 0 | 1 | 0 | 0 | 17 | 0 | 0 | 0 | 0 | – | – | – | – | – | – | – | – |
| CC(C)Oc1ccc2c(-c3ccnc(Nc4ccc(N5CCN(C)CC5)cc4)n3)cnn2n1 [GW696155] | 23 | 0 | 90.5 | 19 | 4 | 43 | 6 | 0 | 0 | 20 | – | – | – | – | – | – | – | – |
| Cc1cccc(Cn2ccn3c(=O)cc(N4CCOCC4)nc23)c1 [GSK2297542] | 57 | 0 | 0 | 0 | 27 | 4 | 22 | 0 | 6 | 0 | – | – | – | – | – | – | – | – |
| CCc1nc(-c2cccc(C)c2)c(-c2ccnc(NCc3ccccc3)c2)s1 | 0 | 0 | 0 | 9 | 0 | 38 | 0 | 2 | 0 | 0 | – | – | – | – | – | – | – | – |
| [2H]C([2H])(c1cccc(C(F)(F)F)c1C)n1ccn2c(=O)nc(N3CCOCC3)cc12 [GSK2336394] | 25 | 1 | 0 | 0 | 9 | 44 | 18 | 7 | 0 | 0 | – | – | – | – | – | – | – | – |
| CN1c2ccc(CNc3ccc(F)cc3)cc2-c2c(cnn2C)S1(=O)=O | 0 | 0 | 0 | 0 | 0 | 36 | 0 | 0 | 0 | 0 | – | – | – | – | – | – | – | – |
| COc1ccc(Nc2nccc(N3CCC(NC(=O)Nc4cccc(C(C)=O)c4)C3)n2)cc1 (stereo not drawn) [GSK1379731] | 35 | 0 | 0 | 0 | 0 | 0 | 7 | 0 | 0 | 0 | – | – | – | – | – | – | – | – |

| SMILES | %Inh (BLK) [%] | %Inh (BMPR1A) [%] | %Inh (BMPR1B) [%] | %Inh (BMPR2) [%] | %Inh (BMX) [%] | %Inh (BRAF) [%] | %Inh (BRK) [%] | %Inh (BRSK1) [%] | %Inh (BRSK2) [%] | %Inh (BTK) [%] | %Inh (BLK; 1 µM) | %Inh (BMPR1A; 1 µM) | %Inh (BMPR1B; 1 µM) | %Inh (BMPR2; 1 µM) | %Inh (BMX; 1 µM) | %Inh (BRK; 1 µM) | %Inh (BRSK1; 1 µM) | %Inh (BRSK2; 1 µM) |
| --- | --- | --- | --- | --- | --- | --- | --- | --- | --- | --- | --- | --- | --- | --- | --- | --- | --- | --- |
| COc1ccc(CNC(=O)NC2CCN(c3ccnc(Nc4ccc(OC)cc4)n3)C2)cc1 (stereo not drawn) [GSK1379727] | 43 | 0 | 0 | 30 | 6 | 0 | 9 | 0 | 0 | 12 | – | – | – | – | – | – | – | – |
| Cl.Nc1ncnc2occ(-c3ccc(NC(=O)Nc4cc(C(F)(F)F)ccc4F)cc3)c12 [SB-707548] | 44 | 0 | 0 | 1 | 82 | 71 | 3 | 20 | 0 | 21 | – | – | – | – | – | – | – | – |
| Cc1cn2c(=O)cc(N3CCOCC3)nc2n1Cc1cccc(Cl)c1Cl [GSK2334006] | 37 | 19 | 0 | 0 | 10 | 15 | 5 | 14 | 0 | 0 | – | – | – | – | – | – | – | – |
| Nc1nc(-c2ccc3c(N)n[nH]c3c2)cc(N2CCCC2)n1 [GSK2227430] | 7 | 0 | 0 | 0 | 1 | 0 | 20 | 0 | 0 | 0 | – | – | – | – | – | – | – | – |
| COCCNC(=O)c1ccc(-c2cc(C(=O)NC3CC3)cc(F)c2C)cc1 [GW868318] | 0 | 19 | 19 | 46 | 7 | 10 | 0 | 0 | 18 | 0 | – | – | – | – | – | – | – | – |
| CC(=O)Nc1ccc(COc2ccc(Nc3ccnc4cc(-c5ccccn5)ccc34)cc2)cc1.Cl [GW440148] | 53 | 0 | 0 | 1 | 17 | 0 | 57 | 0 | 0 | 0 | – | – | – | – | – | – | – | – |
| NS(=O)(=O)c1cccc(-c2ccc3ncc(N4CCOCC4)nc3c2)c1 [GSK1535721] | 0 | 0 | 7 | 2 | 30 | 0 | 13 | 0 | 0 | 1 | – | – | – | – | – | – | – | – |
| NCCNS(=O)(=O)c1ccc(-c2ccnc3[nH]ccc23)cc1 [GSK977617] | – | – | – | – | – | 0 | – | – | – | 0 | 49% and 16% | 10% and 0% | 0% and 22% | 18% and 27% | 2% and 0% | 0% and 9% | 28% and 5% | 25% and 0% |
| O=c1cc(N2CCOCC2)nc2n(Cc3cccc4ccccc34)ccn12 [GSK2333389] | 21 | 0 | 0 | 0 | 7 | 9 | 0 | 1 | 0 | 0 | – | – | – | – | – | – | – | – |
| COc1cc2c(cc1OCCN1CCN(C)CC1)ncc1c3ccc(C#N)cc3[nH]c21 | 4 | 0 | 0 | 0 | 0 | 0 | 23 | 4 | 0 | 0 | – | – | – | – | – | – | – | – |
| Fc1ccc(-c2nn3c(OCC(F)(F)F)cccc3c2-c2ccncc2)cc1 [GW514784] | 43 | 0 | 0 | 1 | 2 | 44 | 1 | 0 | 0 | 31 | – | – | – | – | – | – | – | – |
| Cc1cccc(-c2nc(Nc3ccc4ncsc4c3)c3ccccc3n2)n1 [GW867588] | 11 | 0 | 0 | 15 | 0 | 7 | 0 | 0 | 0 | 0 | – | – | – | – | – | – | – | – |
| O=C1Cc2cc(Nc3nc(NCc4cccc(S(=O)(=O)C(F)(F)F)c4)ncc3C(F)(F)F)ccc2N1 | 1 | 0 | 18 | 19 | 0 | 1 | 0 | 3 | 0 | 0 | – | – | – | – | – | – | – | – |
| CNc1ncnc2[nH]ncc12 [SKF-18355] | 0 | 6 | 0 | 35 | 0 | 11 | 0 | 0 | 0 | 0 | – | – | – | – | – | – | – | – |
| Cc1c2ccc(N(C)c3ccnc(Nc4cccc(S(N)(=O)=O)c4)n3)cc2nn1Cc1ccccc1.Cl.Cl [GW787226] | 82 | 3 | 0 | 1 | 6 | 95.8 | 89 | 0 | 0 | 0 | – | – | – | – | – | – | – | – |
| O=c1cc(N2CCOCC2)nc2n(Cc3cccc(C(F)(F)F)c3)ccn12 [GSK2297543] | 16 | 0 | 0 | 0 | 20 | 0 | 2 | 0 | 7 | 0 | – | – | – | – | – | – | – | – |
